High-throughput results as filed in PubChem.
RE007 growth inh: qHTS Assay for Inhibitors of the HIV-1 protein Vpr | Potency, µM (top dose mostly 92.2 µM), for inactives: at the highest dose activity change, negative = less growth, usual class: inhibitors | S. pombe RE007 Vpr strain, BacTiter-Glo ATP luminescence, 24 h | actives 0.21% (n = 360,000); active = well fitted falling curve with a large enough effect; inconclusive = small, poorly fitted or top-dose-only effect; inactive = no such curve, though single readings can be large or run the other way; note: nearly all actives have a fitted effect of over 50% in size
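Fission yeast strain RE007, carrying one chromosomally integrated HIV-1 vpr copy, was seeded at OD 0.01 in PMG+AL medium with 23 nL pinned compound. After 24 h at 30 °C and 99% humidity, viability was read by BacTiter-Glo luminescence.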
AmpC detergent: qHTS Inhibitors of AmpC Beta-Lactamase (assay with detergent); P00811; AmpC hydrolysis of nitrocefin, absorbance 480 nm, 0.01% Triton; Potency, µM (top dose mostly 114 µM), for the others: at the highest dose activity change, negative = inhibition, actives largely listed as inhibitors; actives 0.041% (n = 370,000);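 note: 0% = no-compound wells and -100% = no-enzyme wells; nearly all actives have a fitted effect of over 25% in size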
Target sequence (P00811 whole entry, looked up): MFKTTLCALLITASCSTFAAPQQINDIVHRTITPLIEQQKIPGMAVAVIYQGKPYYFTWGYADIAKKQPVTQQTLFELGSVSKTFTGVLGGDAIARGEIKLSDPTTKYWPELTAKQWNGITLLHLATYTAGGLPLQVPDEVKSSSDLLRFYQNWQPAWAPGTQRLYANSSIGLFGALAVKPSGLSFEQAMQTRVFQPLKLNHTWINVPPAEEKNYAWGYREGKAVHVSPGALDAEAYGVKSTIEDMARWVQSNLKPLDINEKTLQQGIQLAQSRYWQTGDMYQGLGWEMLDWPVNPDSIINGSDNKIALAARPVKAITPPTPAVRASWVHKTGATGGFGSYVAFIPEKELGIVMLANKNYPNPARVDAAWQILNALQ
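20 mM phosphate pH 7.0 + 0.01% (detergent screen) or 0.0001% Triton X-100; 5.3 nM AmpC reagent; cpd preinc 15 min RT; nitrocefin (800 uM stock) to start; A480 q20 s × 4 min; Activity was normalised to no-enzyme and no-compound control wells.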
Giardia FBPA inh: qHTS Assay for Inhibitors of Fructose-1,6-bisphosphate Aldolase from Giardia Lamblia; A8B2U2; purified Giardia FBPA; Potency, µM (titrated, usually from 59.6 µM), for the others: at the highest dose activity, negative = inhibition, usual class: inhibitors; actives 0.71% (n = 290,000); note: nearly all actives have a fitted effect of over 55% in size
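40 nM FBPA preincubated 10 min at RT with compound (up to 57.5 uM final), then substrate plus GAPDH/TPI/NAD/arsenate coupling and diaphorase/resazurin added. Fluorescence read after 20 min at RT, 525/598 nm.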
LmPK inhibitor: qHTS Assay for Inhibitors of Leishmania Mexicana Pyruvate Kinase (LmPK) | AID 1721, 2009 | Potency, µM (titrated, usually from 57.5 µM), without a hit: at the top dose activity change, negative = inhibition, most hits filed as inhibitors | actives 0.37% (n = 290,000) | purified LmPK, Kinase-Glo ATP luminescence, 1 h
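Kinase-Glo luminescence read after 1 h RT reaction of 0.1 nM LmPK with 0.5 mM PEP and 0.1 mM ADP. Activity scaled between uninhibited and enzyme-free controls.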
AmpC no deterg: qHTS Inhibitors of AmpC Beta-Lactamase (assay without detergent) | P00811 | AmpC nitrocefin hydrolysis, absorbance 480 nm, 0.0001% Triton | Potency, µM (highest dose often 57.1 µM), without a hit: at the highest dose activity change, negative = inhibition, usual class: inhibitors | actives 0.52% (n = 330,000);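 note: plate controls were no compound for no effect and no enzyme for full effect; nearly all actives have a fitted effect of over 20% in size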
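AmpC (5.3 nM in the dispensed reagent) in 20 mM phosphate pH 7.0 with 0.01% (detergent screen) or 0.0001% Triton X-100 was preincubated with compounds for 15 min at room temperature. Nitrocefin was then added from an 800 uM solution, and hydrolysis was followed at 480 nm.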
Tb PYK inh: qHTS of Trypanosoma Brucei Inhibitors; pyruvate kinase (Trypanosoma brucei), Q57TT1; actives 0.12% (n = 410,000); AID 624173, 2012; Potency, µM (highest dose often 76.8 µM), inactives show at the top dose activity, negative = inhibition, hits mostly inhibitors; TbPYK enzyme, Kinase-Glo Plus ATP luminescence, 45 min; note: nearly all actives have a fitted effect of over 50% in size
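Activity of T. brucei pyruvate kinase was followed by Kinase-Glo Plus luminescence after the enzyme reacted 45 min at room temperature with 130 uM ADP (final) and substrate. Test compounds were added before ADP at multiple concentrations.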
* marks the source's active call; other numbers are inactive results; ? = inconclusive; · = no result shown; [ ] = another dose, or the depositor's remark. Sampled rows, rich in hits. Any-hit rate of the full collection: about 1.4%. Unless noted, calls come from the whole dose curve; as a rule, active = well fitted curve in the direction sought with a large enough effect; inconclusive = small, poorly fitted or top-dose-only effect, or another doubt; inactive = no such curve, though single readings can be large; an effect the other way counts as inactive or inconclusive. Unless noted, % is set by controls: 0 for no effect and ±100 for the full control effect; potency is the fitted concentration of half-maximal effect.

SMILES	RE007 growth inh	AmpC detergent	Giardia FBPA inh	LmPK inhibitor	AmpC no deterg	Tb PYK inh
CCc1ccc2ncc3c(-c4ccc(C)cc4)nn(CC(=O)Nc4ccc(C)cc4)c3c2c1	·	6.2%	·	·	·	4.0%
O=S(=O)(Nc1cccc2cccnc12)c1ccccc1O	·	·	19.9µM*	·	·	·
Cc1ccccc1-n1c(Cc2cccs2)n[nH]c1=S	12.5%	?	-3.7%	8.91µM*	-26.1%	?
O=C(Nc1cc(Sc2nc3ccccc3s2)cc([N+](=O)[O-])c1)c1ccccc1F	-5.3%	-1.2%	-4.8%	2.5%	?	-5.3%
Cc1cc(C)c2cc3c(N)c(C(=O)N4CCc5ccccc5C4)sc3nc2c1	-2.4%	1.7%	1.6%	1.0%	0.316µM*	-14.3%
CCOc1ccc(N(Cc2cc3cc(C)ccc3[nH]c2=O)C(=O)c2cccc(Cl)c2)cc1	·	10.8%	·	·	·	4.1%
CCNc1ccc2noc3c2c1C(=O)c1ccccc1-3	-20.3%	1.2%	-22.3%	-14.0%	137.0%	?
Nc1ccc2nc(-c3ccccn3)[nH]c2c1	-18.2%	-1.5%	-17.1%	20µM*	-6.0%	-13.9%
O=[N+]([O-])c1ccc(O)c(C(C#Cc2ccccc2)N2CCOCC2)c1 (stereo not drawn)	-10.2%	-3.1%	8.7%	2.9%	8.91µM*	3.3%
CCN(C(=O)Cn1cnc2onc(-c3ccc(F)cc3)c2c1=O)c1cc(C)ccc1C	·	7.0%	·	·	·	-0.8%
COC1=C(N)C(=O)c2nc(-c3nc(C(=O)O)c(C)c(-c4ccc(OC)c(OC)c4O)c3N)ccc2C1=O	19.6%[18.4 µM]	-5.6%	?	-3.8%	-30.0%	-29.9%
CN1CCC(NC(=O)c2cccs2)CC1	5.0%	2.2%	-1.5%	7.0%	8.91µM*	0.8%
COC(=O)c1ccc(-c2ccc(C(c3c(C)[nH][nH]c3=O)c3c(C)[nH][nH]c3=O)o2)cc1	7.1%	?	4.46µM*	-2.3%	-51.0%	-19.2%
CC(C(=O)O)c1ccc(-c2ccccc2)c(F)c1 (stereo not drawn)	4.1%	-13.3%	29.0%	-5.1%	-25.5%	-5.7%
Cc1nn(-c2ccccc2)c2nc(N)c(C#N)c(-c3ccc(O)c(O)c3)c12	-3.4%	0.7%	-21.5%	-9.3%	-50.0%	6.6%
Cc1ccc(-c2csc(NC(=S)NC(=O)/C=C/c3ccco3)n2)cc1	13.0%	0.5%	·	-0.8%	3.98µM*	-11.3%
Cc1ccc2c(c1C)-c1c(ccc(C)c1C)C(=O)C2=O	44.7µM*	·	·	·	·	1.0%
CCOc1cc(/C=N/N=C2/NC(=O)C(CC(=O)O)S2)ccc1OCc1ccccc1Cl (stereo not drawn)	-11.1%	-2.0%	28.5%	22.4µM*	-39.5%	-15.9%
Cc1[nH][nH]c(=O)c1C(c1ccc(-c2ccc(Cl)cc2Cl)o1)c1c(C)[nH][nH]c1=O	·	?	12.6µM*	13.0%	-37.8%	·
O=C1[O][Sb-]23[O]C(=O)C([O]2)C2[O][Sb-]4([O]C(=O)C([O]4)C1[O]3)[O]C2=O	·	·	·	·	·	2.8%
COc1ccc(OC)c(CNC(=O)c2ccc(-c3nc(CSc4ccccc4)c(C)o3)cc2)c1	·	2.6%	·	·	·	4.2%
Nc1ccc2nc(-c3cccnc3)[nH]c2c1	-7.8%	-10.6%	-26.0%	-21.7%	-8.5%	1.3%
COc1cc(NC(=O)CN2CCN(c3ccc(F)cc3)CC2)cc(OC)c1	·	14.0%	·	·	·	-2.1%
